This passage reports growth results from PubChem BioAssay (NCI).

This is part of a sample that, as a whole, favours compounds with a hit. Of some 83,000 tested, about 20% had one in any assay.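 Each cell line was grown in a 96-well plate and treated with one concentration of compound for 48 hours. Values below 10 were considered active.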 Values without a mark were called inactive. Activity calls are given as the source filed them.

What all share (assay): NCI-60 one-dose screen, 48 h (100 = growth as untreated, 0 = no growth, -100 = all killed)
For one test, the system named is SK-MEL-2 melanoma. As to conditions: 10 µM unless noted.
Another test has as its system SN12C renal. To be noted: 10 µM unless noted.
The test system of the next test is UO-31 renal. To be noted: 10 µM unless noted.
The test system of a further test is TK-10 renal. As to conditions: 10 µM unless noted.
For a further test, the system named is ACHN renal. As to conditions: 10 µM unless noted.
The test system of the next test is CAKI-1 renal. As to conditions: 10 µM unless noted.
In the next test the test system is A498 renal. To be noted: 10 µM unless noted.
The next test concerns CCRF-CEM leukemia. As to conditions: 10 µM unless noted.
The subject of a further test is MOLT-4 leukemia. To be noted: 10 µM unless noted.
A further test has as its system SR leukemia. As to conditions: 10 µM unless noted.
For the next test, the system named is RPMI-8226 leukemia. To be noted: 10 µM.
A further test concerns OVCAR-8 ovarian. As to conditions: 10 µM unless noted.
A further test concerns OVCAR-5 ovarian. As to conditions: 10 µM unless noted.
The subject of another test is OVCAR-4 ovarian. As to conditions: 10 µM unless noted.
The next test deals with SK-OV-3 ovarian. To be noted: 10 µM.
In a further test the test system is IGROV1 ovarian. To be noted: 10 µM unless noted.
A further test deals with OVCAR-3 ovarian. As to conditions: 10 µM unless noted.
In the next test the test system is HS 578T breast. To be noted: 10 µM unless noted.
The next test concerns NCI/ADR-RES ovarian. As to conditions: 10 µM unless noted.

Consider `CCCCC(CCCC)(S(=O)(=O)CC)S(=O)(=O)CC`, for which the growth in the test with SK-MEL-2 melanoma was 108%; in the test with SN12C renal, 102%; with UO-31 renal, 84.6%; with TK-10 renal, 99.2%; with ACHN renal, 105%; in the test on CAKI-1 renal it was 93.6%. In addition, the growth is 88.7% with A498 renal; 91.5% in the test on CCRF-CEM leukemia; 93.6% in the test with MOLT-4 leukemia; 92.3% in the test on SR leukemia; 90.8% with RPMI-8226 leukemia; 102% with OVCAR-8 ovarian. In addition, the growth in the test with OVCAR-5 ovarian was 103%; in the test on OVCAR-4 ovarian, 110%; with SK-OV-3 ovarian, 105%; with IGROV1 ovarian, 104%; with OVCAR-3 ovarian, 105%; in the test on HS 578T breast it was 104%. In the test with NCI/ADR-RES ovarian, the growth is 102%.
Take `Cc1nc2cc(Nc3nc(N4CCOCC4)nc(N4CCN(C)CC4)n3)ccc2n1Cc1ccccc1`: the growth is 106% in the test on SK-MEL-2 melanoma; 101% in the test on SN12C renal; 81.7% in the test with UO-31 renal; 106% in the test on TK-10 renal; 96.6% in the test with ACHN renal; 93.3% in the test on CAKI-1 renal. The growth in the test on A498 renal was 92.4%; in the test with CCRF-CEM leukemia it was 96.2%; in the test with MOLT-4 leukemia, 91.8%; in the test with SR leukemia it was 93%; in the test with RPMI-8226 leukemia it was 102%; with OVCAR-8 ovarian it was 98.3%. Further, the growth was 96.7% in the test with OVCAR-5 ovarian; 100% in the test with OVCAR-4 ovarian; 103% in the test with SK-OV-3 ovarian; 103% in the test on IGROV1 ovarian; 115% in the test on OVCAR-3 ovarian; 108% with HS 578T breast. Moreover, the growth in the test on NCI/ADR-RES ovarian was 110%.
As for `CCCC1=NNC(=O)C1`, the growth is 106% in the test on SK-MEL-2 melanoma; 101% with SN12C renal; 82.8% in the test on UO-31 renal; 97.2% in the test with TK-10 renal; 103% with ACHN renal; 94.8% in the test on CAKI-1 renal. Further, the growth in the test on A498 renal was 109%; in the test with CCRF-CEM leukemia it was 100%; in the test on MOLT-4 leukemia it was 97.2%; with SR leukemia, 103%; in the test with RPMI-8226 leukemia, 100%; with OVCAR-8 ovarian, 102%. Besides, the growth was 103% with OVCAR-5 ovarian; 106% with OVCAR-4 ovarian; 104% in the test with SK-OV-3 ovarian; 103% in the test with IGROV1 ovarian; 120% in the test on OVCAR-3 ovarian; 110% in the test on HS 578T breast. In the test on NCI/ADR-RES ovarian, the growth is 115%.
As to `O=C1CC(c2ccsc2)c2snc(-c3ccc(Cl)cc3)c2N1` (configuration not stated), the growth in the test with SK-MEL-2 melanoma was 27.3%; in the test on SN12C renal it was 54%; in the test with UO-31 renal, 48.4%; with TK-10 renal it was 53.8%; in the test on ACHN renal, 53%; in the test on CAKI-1 renal, 26.6%. For the same compound, the growth in the test on A498 renal is 24.2%; with CCRF-CEM leukemia, 16.3%; with MOLT-4 leukemia, 14.5%; in the test on SR leukemia, 20.9%; in the test with RPMI-8226 leukemia, 12.5%; with OVCAR-8 ovarian, 40.8%. The growth in the test on OVCAR-5 ovarian is 47.7%; in the test with OVCAR-4 ovarian it was 37.5%; in the test on SK-OV-3 ovarian it was -3.45% (active); in the test with IGROV1 ovarian, 40.7%; in the test with OVCAR-3 ovarian, -14% (active); with HS 578T breast it was 46%. For the same compound, the growth in the test with NCI/ADR-RES ovarian was 16.8%.
Regarding `Cc1c(NCC(=O)Nc2nc3ccccc3[nH]2)c(=O)n(-c2ccccc2)n1C`, the growth was 104% in the test with SK-MEL-2 melanoma; 99.4% in the test with SN12C renal; 81.5% in the test on UO-31 renal; 117% in the test with TK-10 renal; 97.3% in the test with ACHN renal; 97.9% in the test with CAKI-1 renal. For the same compound, the growth was 74% with A498 renal; 93.3% in the test on CCRF-CEM leukemia; 104% in the test with MOLT-4 leukemia; 92.4% with SR leukemia; 96.7% in the test on RPMI-8226 leukemia; 99.9% with OVCAR-8 ovarian. The growth in the test with OVCAR-5 ovarian was 92.5%; with OVCAR-4 ovarian, 88.3%; with SK-OV-3 ovarian, 106%; with IGROV1 ovarian it was 102%; with OVCAR-3 ovarian, 109%; with HS 578T breast it was 101%. Further, the growth in the test with NCI/ADR-RES ovarian is 101%.
`O=S(=O)(Nc1ncccn1)c1ccc(Nc2ccc3nnc(-c4ccncc4)n3n2)cc1`: the growth in the test on SK-MEL-2 melanoma was 125%; with SN12C renal it was 93.9%; in the test on UO-31 renal, 81%; in the test with TK-10 renal it was 115%; in the test on ACHN renal, 98.6%; in the test on CAKI-1 renal, 99.6%. Also, the growth in the test with A498 renal was 87.5%; in the test on CCRF-CEM leukemia, 94.3%; in the test with MOLT-4 leukemia, 109%; in the test on SR leukemia, 102%; in the test on RPMI-8226 leukemia it was 109%; with OVCAR-8 ovarian, 103%. For the same compound, the growth in the test with OVCAR-5 ovarian was 94.3%; with OVCAR-4 ovarian it was 93.8%; in the test on SK-OV-3 ovarian, 103%; in the test with IGROV1 ovarian it was 105%; in the test on OVCAR-3 ovarian, 104%; with HS 578T breast it was 84.3%. Besides, the growth in the test on NCI/ADR-RES ovarian was 102%.
For `O=[N+]([O-])c1cc2c(cc1Br)C1C(C3C2C(Cl)(Cl)C(Cl)=C(Cl)C3(Cl)Cl)C(Cl)(Cl)C(Cl)=C(Cl)C1(Cl)Cl` (configuration not stated), the growth was 81.2% in the test with SK-MEL-2 melanoma; 98.7% in the test with SN12C renal; 74.4% in the test with UO-31 renal; 103% with TK-10 renal; 102% in the test with ACHN renal; 91.4% with CAKI-1 renal. Further, the growth was 111% in the test with A498 renal; 86.5% with CCRF-CEM leukemia; 95.1% in the test on MOLT-4 leukemia; 80.2% with SR leukemia; 88.1% in the test on RPMI-8226 leukemia; 97% in the test with OVCAR-8 ovarian. In addition, the growth was 102% in the test with OVCAR-5 ovarian; 102% with OVCAR-4 ovarian; 101% in the test with SK-OV-3 ovarian; 102% in the test with IGROV1 ovarian; 95.6% in the test with OVCAR-3 ovarian; 114% with HS 578T breast. Also, in the test on NCI/ADR-RES ovarian, the growth is 94%.
Take `Cc1c(C)n(CC(O)CNC2CCCCC2C)c2ccccc12` (configuration not stated): the growth in the test with SK-MEL-2 melanoma is -49.9% (active); with SN12C renal, -41.9% (active); with UO-31 renal, -87.5% (active); with TK-10 renal, -76.3% (active); with ACHN renal, -41.3% (active); with CAKI-1 renal it was -38.7% (active). In addition, the growth with A498 renal was 63.3%; with CCRF-CEM leukemia, -9.05% (active); in the test on MOLT-4 leukemia it was 4.33% (active); in the test with SR leukemia it was 1.95% (active); in the test on RPMI-8226 leukemia, -10.6% (active); with OVCAR-8 ovarian, 4.94% (active). The growth was -58.8% (active) in the test with OVCAR-5 ovarian; -26.2% (active) in the test on OVCAR-4 ovarian; 52.9% in the test with SK-OV-3 ovarian; -73.1% (active) in the test on IGROV1 ovarian; -89.8% (active) with OVCAR-3 ovarian; 28.3% in the test on HS 578T breast. Besides, the growth in the test on NCI/ADR-RES ovarian was 3.85% (active).
